PubChem BioAssay AID2216 (Broad Institute, 2009)
In all, about 300,000 compounds went through this assay and about 3,300 (1.1%) were called active. Another 6% or so got no clear call; they are omitted. The sample holds actives, similar compounds and a random draw of the others, so the mix is not that of the screen.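 How the source made its calls: active means more than half of the replicate wells show a fall in the fluorescence ratio signal beyond about 16% (limit read from the data, passing the limit was not always enough); inconclusive means exactly half of the replicate wells pass the set limit; inactive means fewer than half of replicates pass the limit.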

Each compound was assayed on Ran GTPase (GTP-bound) - importin-beta complex (assay: disruptors of Ran-importin-beta complex formation – biochemical, FRET, CFP-Ran, YFP-importin-beta, homogeneous, primary screen (AID 2216;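 further: 0% = DMSO wells and 100% = Ran loaded with GDP instead of GTP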)). Details: cell-free CFP-Ran/YFP-importin-beta FRET ratio; hits give high values; concentration not given here.
With `CCCNC(=O)c1onc(CSc2ccc(F)cc2)c1C(=O)NC(C)C` the inhibition was -1.02% (inactive). With `O=C(NCc1ccncc1)c1ccc(NS(=O)(=O)c2cccc([N+](=O)[O-])c2)cc1` the inhibition was 3.31% (inactive). `COc1ccc(C2CC(c3cccs3)=NN2c2ccc(F)cc2)cc1OC` (stereo not given) was tested, and the inhibition was 53.2% (active). With `O=C(Nc1ccccc1-c1ccccc1)c1cccs1` the inhibition was 22.1% (active). `Cc1c(C)n2c(SCC(=O)NC3CCCC3)nnc2[nH]c1=O` was tested, and the inhibition was 1.36% (inactive). With `Cc1ccc(-c2nc3ccccc3[nH]c2=O)cc1` the inhibition was 3.42% (inactive). In the case of `CCN(CC(=O)Nc1c(F)cccc1F)C(=O)C1CCC1`, the inhibition is reported as 0.154% (inactive). With `COc1ccc2c(CN3CCN(S(=O)(=O)c4cccs4)CC3)cc(=O)oc2c1` the inhibition was -2.73% (inactive). For `Cc1cc(C)c2nc3nc(C)cc(C)c3c(N)c2c1`, the inhibition was 123% (active). For `COc1ccccc1-n1ccnc(SCC(=O)NC2CCCCC2)c1=O`, the inhibition was -1.18% (inactive). `Cc1c(CC(=O)NCCCCCC(=O)O)c(=O)oc2cc3occ(-c4ccccc4)c3cc12` was tested, and the inhibition was 3.1% (inactive). In the case of `Cc1cccn2c(=O)c3cc(C(=O)NC4CCCCC4)sc3nc12`, the inhibition is reported as 2% (inactive). `COc1ccc(/C(O)=C2/C(=O)C(=O)N(CCCN(C)C)C2c2ccccc2)cc1OC` (stereo not given) was tested, and the inhibition was 3.13% (inactive). In the case of `Cc1cc(C)c(S(=O)(=O)N2CCCC2CNC(=O)c2ccc3c(c2)OCO3)c(C)c1` (stereo not given), the inhibition is reported as 4.9% (inactive). In the case of `COc1cc(/C=C(\C#N)c2nc3ccccc3[nH]2)ccc1O`, the inhibition is reported as -13.2% (inactive). For `Nc1nonc1-c1nc2ccccc2n1Cc1ccc(F)cc1`, the inhibition was 3.99% (inactive). For `Cc1cc(C)c2nc(-c3ccco3)cc(C(=O)O)c2c1`, the inhibition was -1.33% (inactive). `O=S(=O)(NCCCc1ccccc1)c1ccc(Br)cc1` was tested, and the inhibition was -1.87% (inactive). `C=C(C)CNC(=O)c1ccc(OC2CCN(C(=O)COC)CC2)cc1` was tested, and the inhibition was -0.667% (inactive). `CSCCC(NC(=O)c1ccco1)C(=O)Nc1cc(C)ccn1` (stereo not given) was tested, and the inhibition was -2.09% (inactive). `COc1ccc(CCC(=O)c2ccc(OC)cc2)cc1` was tested, and the inhibition was 0.925% (inactive). In the case of `COC(=O)c1sc(NC(=O)c2ccc(OC)cc2OC)nc1C`, the inhibition is reported as -3.52% (inactive). `N#C/C(=C\c1ccc(N2CCOCC2)o1)C(=O)N1CCOCC1` was tested, and the inhibition was 56.4% (active). `COc1ccc(Cl)cc1NC(=O)CN(C)C(=O)c1cc2ccccc2cc1OC` was tested, and the inhibition was 1.71% (inactive). With `O=C(COC(=O)/C=C/c1ccc(OC(F)F)cc1)NC1CCCCC1` the inhibition was -7.27% (inactive). In the case of `O=C1C=C(c2ccccc2)CCC1`, the inhibition is reported as 3.08% (inactive). In the case of `COCCN1C(=O)N[C@@H](CCc2ccccc2)[C@H](C(C)=O)[C@H]1C`, the inhibition is reported as -2.31% (inactive). In the case of `O=C1CN(C(=O)COc2c(Cl)cccc2Cl)c2ccccc2N1`, the inhibition is reported as 0.217% (inactive). With `COCCNc1ncnc2c1nc1n2CCCC1` the inhibition was -7.47% (inactive). `Cc1ccc2[nH]c3c(c2c1)CN(C(=O)CN1CCN(c2ccccc2)CC1)CC3` was tested, and the inhibition was -23.4% (inactive). For `O=C(Nc1cccc(NC(=O)c2ccccc2[N+](=O)[O-])c1)c1ccccc1Cl`, the inhibition was 1.99% (inactive). For `Cn1cncc1COC(=O)c1ccc(Cl)cc1`, the inhibition was 0.688% (inactive). In the case of `O=S(=O)(c1cccc(Cn2nnc(-c3ccc(F)cc3)n2)c1)N1CCOCC1`, the inhibition is reported as 5.68% (inactive). `COC(=O)c1ccc(C(=O)OC)c(NC(=S)N2CCN(c3ccc(F)cc3)CC2)c1` was tested, and the inhibition was 6.98% (inactive). For `Cc1ccc(-c2csc(NC(=O)C3=COCCO3)n2)cc1C`, the inhibition was 2.13% (inactive). `COc1ccc2oc(C(=O)N(CC(C)C)C3CCS(=O)(=O)C3)c(C)c2c1` (stereo not given) was tested, and the inhibition was -2.12% (inactive). In the case of `COc1ccc(/C=C(\C#N)c2c[nH]c3ccccc23)cc1`, the inhibition is reported as 17.3% (active). `COc1ccc(N2CCN(C(=O)/C(C#N)=C/c3ccccc3)CC2)cc1` was tested, and the inhibition was -3.23% (inactive). With `COCCNc1nc2nonc2nc1N(C)Cc1ccc(C)cc1` the inhibition was -1.03% (inactive). `CCN1C(=O)[C@H]2[C@@H](c3ccc(SC4CCCCC4)c(OC)c3)N[C@@](Cc3ccccc3)(C(=O)OC)[C@H]2C1=O` was tested, and the inhibition was -1.26% (inactive). `CC(C)Cn1c(N)c(C(=O)NCc2cccs2)c2nc3ccccc3nc21` was tested, and the inhibition was 73.8% (active). In the case of `N#Cc1c(C(F)(F)F)cc(-c2ccccc2)nc1SCC(=O)N1CCOCC1`, the inhibition is reported as 3.19% (inactive). For `COc1cccc(NC(=O)CSc2nccn(-c3ccc4c(c3)OCCO4)c2=O)c1`, the inhibition was -2.91% (inactive). For `Oc1c(CN2CCN(c3ccc(F)cc3)CC2)cc(Cl)c2cccnc12`, the inhibition was 24.8% (active). In the case of `O=C(CSc1ccc(-c2ccc(-n3cccn3)cc2)nn1)Nc1ccc([N+](=O)[O-])cc1`, the inhibition is reported as -0.399% (inactive). In the case of `COC(=O)Cc1[nH]n(-c2nc3ccccc3s2)c(=O)c1C(C)=Nc1ccc(OC)cc1`, the inhibition is reported as -3.75% (inactive). For `O=c1cc(CN2CCN(S(=O)(=O)/C=C/c3ccccc3)CC2)c2ccc(O)cc2o1`, the inhibition was 21% (active). For `O=C(N/N=C/c1ccccn1)c1ccc(S(=O)(=O)N2CCCCCC2)cc1`, the inhibition was 3.77% (inactive). `CC(C)CN(C(=O)COC(=O)c1ccc(Cl)c(N)c1)c1c(N)n(Cc2ccccc2)c(=O)[nH]c1=O` was tested, and the inhibition was 3.15% (inactive). `Cc1ccn2c(=O)nc(SCC(=O)NCc3ccc4c(c3)OCO4)nc2c1` was tested, and the inhibition was -2.18% (inactive). `Cc1cccc(NC(=O)c2cccc(S(=O)(=O)N3CCCC3)c2)n1` was tested, and the inhibition was 1.93% (inactive). With `CCS(=O)(=O)c1ccc(-c2cccc(NC(=O)c3ccc(Br)o3)c2)nn1` the inhibition was 2.1% (inactive). For `OCCNCCOc1ccc(Cl)c(Cl)c1`, the inhibition was -2.77% (inactive). In the case of `COC(=O)c1ccc(C(=O)OC)c(NC(=S)N2CCN(c3cc(Cl)ccc3C)CC2)c1`, the inhibition is reported as 6.93% (inactive). `Cn1c(SCC(=O)c2ccc(F)cc2)nnc1-c1ccccn1` was tested, and the inhibition was 8.68% (inactive). For `Cc1ccccc1NC(=O)Cn1c(=O)n(CC2CCCO2)c(=O)c2ccccc21` (stereo not given), the inhibition was 0.402% (inactive). With `Nc1c(C(=O)Nc2ccc3c(c2)OCCO3)nnn1Cc1ccccc1` the inhibition was -8.94% (inactive). With `CCOc1ccc(N=Cc2c(O)n(-c3cccc(C)n3)c(=O)c3ccccc23)cc1` the inhibition was 22.9% (active). For `O=C(Cc1nc2ccccc2[nH]c1=O)c1ccc(Cl)cc1`, the inhibition was 39% (active). `CCCCCCc1cc2cc(-c3nnc(-c4ccccc4)o3)c(=O)oc2cc1O` was tested, and the inhibition was 161% (active).
